Results on 102 compounds are retold here after PubChem BioAssay AID1578 (Sanford-Burnham Center for Chemical Genomics, 2009).

Several values for one entry are separate records, joined by “and”; a condition that tells them apart may be missing. Equal entries are not always repeated. Screen size: about 290,000 compounds; about 3,000 (1%) were called active. The sample holds actives, similar compounds and a random draw of the others, so the mix is not that of the screen. Rule as the data show it: active = inhibition mostly above about 36% (no sharp cut-off); inactive = mostly below about 34%.

A short description of the assay: NOD1 signaling inhibitors, primary screen, cell-based, luminescence, uHTS (AID 1578).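 Also: HEK-293T reporter cells stimulated with the NOD1 agonist gamma-tri-DAP.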 As to conditions: NOD1-driven NF-kB luciferase reporter cells, at 4 µM, active compounds read high. A general note: Reporter assays use an easily measured gene product as a stand-in for the process of interest.
In the case of `COc1ccc(S(=O)(=O)N(C)C)cc1NC(=O)[C@H](Cc1ccccc1)N1C(=O)c2ccccc2C1=O`, the inhibition (in general, the change of the read-out against control, counted positive when it falls) was 2% (inactive).

For `Cc1[nH]oc(=O)c1N=Nc1c(Cl)cccc1Cl`, the inhibition is -17% (inactive).

For the compound `Cc1cc(C)n(Cc2ccc(Cl)c(Cl)c2)c(=O)c1S(=O)(=O)c1ccccc1`, the inhibition is 5.3% (inactive).

As to `CCOC(=O)C1CCCN(C(=O)CCNS(=O)(=O)c2cc(Br)cnc2N)C1` (configuration not stated), the inhibition is -11.8% (inactive).

Take `Cc1ccc2nc(NC(=O)CCCc3nc4ccccc4s3)sc2c1`: the inhibition was -29% (inactive).

Take `CN1C(=O)Cc2cc(S(=O)(=O)NCCc3ccc(Cl)cc3)ccc21`: the inhibition was -20.9% (inactive).

For `O=C(CNS(=O)(=O)c1cccc2nsnc12)NCc1ccc(Cl)cc1`, the inhibition was 47.4% (active).

As to `COc1ccc(/C=C2\SC(=O)N(CCNC(=O)Cc3coc4cc(OC)ccc34)C2=O)cc1`, the inhibition was -10.8% (inactive).

`CC(CCc1ccccc1)NC(=O)CN1CCSc2ccccc21` (configuration not stated): the inhibition is 8% (inactive).

`CCOc1ccc(C2NCCc3cc(OC)c(OC)cc32)cc1OC` (configuration not stated): the inhibition is 83.1% (active).

For the compound `COc1ccc(C(=O)N/N=C/c2c(C)[nH]c(=O)[nH]c2=O)cc1`, the inhibition was -27.4% (inactive).

On to `O=C(Cc1n[nH]c(=O)[nH]c1=O)N/N=C/c1c(O)ccc2ccccc12`, for which the inhibition is -32.5% (inactive).

As for `O=C(/C=C/c1ccc(OCCCF)cc1)Nc1ccnc(-c2cccnc2)n1`, the inhibition was 8.2% (inactive).

For `CC(=O)NCc1cc(-c2ccc(Cl)cc2)no1`, the inhibition is -35.1% (inactive).

Consider `COc1ccc(CCNC(=O)C(=O)NCC2OCCN2C(=O)c2ccc(Cl)cc2)cc1OC` (configuration not stated), for which the inhibition is -3.4% (inactive).

`COc1ccc(CCCC(=O)Nc2ccc(F)cc2)cc1`: the inhibition was 11.5% (inactive).

For `C=C1CC2C=C(NC(C)=O)CC(C1)C2` (configuration not stated), the inhibition is -6.6% (inactive).

With `CNc1ccccc1C(=O)OCC(C)=O`, the inhibition is -41.6% (inactive).

Take `CC1=CN2C(=N)/C(=C/c3ccco3)C(=O)N=C2S1`: the inhibition was -63.4% (inactive).

Take `CC(C)(C)c1ccc(C(=O)Nc2ccc(NC(=O)C(=O)O)cc2)o1`: the inhibition is -19% (inactive).

`O=C(Nc1ccc(F)cc1)Nc1cc(OCC(F)(F)F)cc(OCC(F)(F)F)c1`: the inhibition was 84.5% (active).

`C=CCNC(=O)[C@@H]1CSC2c3ccc(OC)c(OC)c3C(=O)N21` (some centres not stated): the inhibition is -8.1% (inactive).

Take `N#CC(C#N)=C(Nc1ccccc1)c1ccccc1`: the inhibition is 32.8% (active).

`O=C(COC(=O)Cc1ccc(Cl)cc1)Nc1c(F)cccc1F`: the inhibition is -44% (inactive).

Regarding `CC(C)(C)c1ccc(C(=O)c2c[nH]c(C(=O)NCCCN3CCOCC3)c2)cc1`, the inhibition is -19.7% (inactive).

In the case of `O=C(CSc1cccc2cccnc12)N/N=C/c1cccnc1`, the inhibition is 80% (active).

Take `Cc1cc(N/N=C/c2ccccc2F)nc(NCc2ccccc2)n1`: the inhibition was -2.7% (inactive).

As for `COCCN1CCN(C(=O)C2CCC(=O)N(Cc3ccccc3OC)C2)CC1` (configuration not stated), the inhibition is -18.1% (inactive).

Turning to `CCOC(=O)c1sc2nc[nH]c(=O)c2c1C`, the inhibition is 4.3% (inactive).

With `Cc1cc(NC(=O)CN(C)C)c([N+](=O)[O-])cc1C`, the inhibition is -1.4% (inactive).

For `CC(=O)C(C)Sc1nnc(-c2ccccc2F)n1C1CC1` (configuration not stated), the inhibition was -26.2% (inactive).

Consider `Cc1ccc(S(=O)(=O)CC(=O)Nc2cc(C)on2)cc1`, for which the inhibition is 24.4% (inactive).

For `CCOc1ccc(C(=O)NCC(=O)OCC(=O)N2C(C)CCCC2C)cc1` (configuration not stated), the inhibition was -9.2% (inactive).

`Cc1ccccc1C(=O)Nc1ccnn1C1CCN(C2CCSCC2)CC1`: the inhibition is -16.1% (inactive).

Consider `O=C(CN1C(=O)CCSc2ccc(S(=O)(=O)N3CCCC3)cc21)Nc1ccccc1Cl`, for which the inhibition is -4.7% (inactive).

For the compound `O=C(CNc1ccccc1)N/N=C/c1ccc([N+](=O)[O-])o1`, the inhibition was 35% (inactive).

Turning to `CC(c1ccco1)N(C(=O)C12CC3CC(CC(C3)C1)C2)c1ccccn1` (configuration not stated), the inhibition is 17.1% (inactive).

In the case of `CCn1c(SCC(=O)N2CCCc3ccccc32)nc2ccccc2c1=O`, the inhibition was -37.5% (inactive).

For the compound `CN(C)CCCN(Cc1ccccc1)C(=S)NCc1ccccc1`, the inhibition is -3.5% (inactive).

In the case of `Cc1ccc(NS(=O)(=O)c2cc3c4c(cccc4c2)C(=O)NC3=O)cc1`, the inhibition is 18.1% (inactive).

Consider `Cc1ccccc1C(=O)c1c[nH]c(C(=O)NCc2cccs2)c1`, for which the inhibition is 2.5% (inactive).

As for `COc1ccc(-c2nnc3sc(C4CCCCC4)nn23)cc1OC`, the inhibition was 9.5% (inactive).

Consider `c1ccc2c(c1)ncn2Cc1nnc2sc(-c3ccc4c(c3)OCO4)nn12`, for which the inhibition is -4.4% (inactive).

With `O=c1cc(-c2c(F)c(F)c(F)c(F)c2F)oc2c(F)c(F)c(F)c(F)c12`, the inhibition is 98.7% (active).

On to `COc1ccc(C(=O)N/C(N)=N/c2nc3ccccc3o2)cc1`, for which the inhibition is -46.2% (inactive).

As to `Cc1ccc(-c2cc3nc(-c4ccc(Br)cc4)cc(N)n3n2)cc1`, the inhibition was -9.8% (inactive).

With `O=C(N/C(=C\c1cccs1)C(=O)N1CCOCC1)c1ccco1`, the inhibition was -12.2% (inactive).

Consider `O=C(CSCc1ccc(Cl)cc1)Nc1ccccc1O`, for which the inhibition was -40% (inactive).

Consider `CC(/C=C\c1cccnc1)=C/C(=O)O`, for which the inhibition was -5.6% (inactive) and -22.2% (inactive).

Consider `CN(C)Cc1c(O)ccc2c(-c3ccccc3)cc(=O)oc12`, for which the inhibition is -22% (inactive).

On to `CCOC(=O)N1CCN(C(=O)c2cn(C)c3ccc(S(=O)(=O)N4CCOCC4)cc3c2=O)CC1`, for which the inhibition was -11% (inactive).

Regarding `N#CCCn1c(SCC(=O)NCc2ccco2)nc2ccccc21`, the inhibition is -13.3% (inactive).

Regarding `COc1ccc(CCC(=O)N(c2nnc(-c3cccnc3)s2)C(C)C)cc1`, the inhibition was -14.2% (inactive).

On to `Cc1nn(-c2ccc(Cl)c(Cl)c2)c(C)c1C(=O)O`, for which the inhibition was -17.4% (inactive).

For the compound `CC(Sc1nc(N)cc(=O)[nH]1)C(=O)NC1CCCCC1` (configuration not stated), the inhibition is -12% (inactive).

Turning to `CCN(CCCNC(=O)c1c(C)cc(=O)oc1C)c1ccccc1`, the inhibition is 8.4% (inactive).

As to `CCCCN(C)C(=O)C1CCC(CNS(=O)(=O)c2ccc3c(c2)CC(C)N3C(C)=O)CC1` (configuration not stated), the inhibition is -1.6% (inactive).

In the case of `O=C(COc1ccc(Cl)cc1)N1CCN(C(=O)c2ccccc2F)CC1`, the inhibition is 27.3% (inactive).

With `O=C(O)c1ccc(N=Cc2c(O)ccc3oc4c(c23)CCCC4)cc1`, the inhibition was 60% (active).

For the compound `CCn1c(SCC(=O)N/N=C/c2ccccc2OCC(=O)O)nnc1-c1ccc(C)cc1`, the inhibition is 2.1% (inactive).

In the case of `O=C(N/N=C/c1cccnc1)c1ccc(CN2c3cccc4cccc(c34)S2(=O)=O)cc1`, the inhibition was -27.8% (inactive).

Consider `CC(=O)N1CC(C)Sc2ccc(S(=O)(=O)N3CCCCC3)cc21` (configuration not stated), for which the inhibition was 6.9% (inactive).

Take `Clc1ccccc1-c1ccc(CN2CCN(c3ccccc3)CC2)o1`: the inhibition was 7.9% (inactive).

For `O/C=c1\ccc2cccc3nc(C(F)(F)F)nc1c23`, the inhibition was 38% (active).

For `CCCCn1c(O)c(N=NC(=O)c2ccncc2)c2cc(Br)ccc21`, the inhibition is 46.8% (inactive).

On to `O=C(CSc1nc(-c2ccncc2)nn1CC(=O)N1CCCCC1)NC1CCCC1`, for which the inhibition was -4% (inactive).

Take `CCOC(=O)N1CCC(NC(=O)CN2C(=O)CSc3nc(C)cc(C)c32)CC1`: the inhibition was -2.4% (inactive).

As to `c1ccc(CN(Cc2ccccc2)c2ncnc3c2nnn3Cc2ccccc2)cc1`, the inhibition was -2.6% (inactive).

In the case of `Fc1ccccc1COc1ccc(Br)cc1CNCc1ccncc1`, the inhibition was 72.9% (active).

Consider `CSCC[C@H](NC(=O)[C@H]1CC[C@H](CNC(=O)[C@@H]2CCCN2)CC1)C(=O)O`, for which the inhibition was -8.2% (inactive).

For the compound `COc1ccc(N=Cc2cc(Cc3ccccc3Cl)cc([N+](=O)[O-])c2O)cc1OC`, the inhibition is 62.4% (active).

On to `C=CCN=C1NN=C(c2cc(C)n(CC=C)c2C)CS1`, for which the inhibition was 85.5% (active).

For the compound `COc1ccc(NC(=O)CNC(=O)c2c(C)nn(C)c2Cl)cc1`, the inhibition is -25.4% (inactive).

With `C=C(C(=O)c1ccccc1)C(c1ccccc1)C(C)C(=O)c1ccccc1` (configuration not stated), the inhibition was 44.3% (inactive).

Turning to `Cc1ccsc1/C=N/N1CCOCC1`, the inhibition was -33.4% (inactive).

Turning to `CN(Cc1ccccc1)C(=O)c1cc(=O)[nH]c2ccccc12`, the inhibition is 6.3% (inactive).

As to `CCn1c(=N)n(CC(=O)C(C)(C)C)c2ccccc21`, the inhibition is 1.2% (inactive).

On to `Cc1nc2ccc(NC(=O)c3cccs3)cc2c(=O)n1Cc1ccc(Cl)cc1`, for which the inhibition was 23% (inactive).

On to `C/C(=N\NC(=S)NCc1ccccc1)c1ccc2ccccc2c1OC(F)F`, for which the inhibition is 48.2% (active).

With `CCc1ccc(NC(=O)CSc2nnnn2-c2cccnc2)cc1`, the inhibition is -28.4% (inactive).

Regarding `CCCCNC(=S)N(C)/N=C/c1c(F)cccc1F`, the inhibition is -5.6% (inactive).

With `NC(=O)c1cc2ccc(O)cc2oc1=Nc1ccccc1`, the inhibition is 92.8% (active).

Turning to `COc1ccc(/C(N)=N/OC(=O)c2cccs2)cc1OC`, the inhibition was -61.8% (inactive).

For `Cc1cccc2sc(NNC(=O)c3cc(-c4cccs4)nc4ccccc34)nc12`, the inhibition was 86.7% (active).

Consider `CC(C)(C)c1ccc(N/N=C(\C#N)S(=O)(=O)C(C)(C)C)cc1`, for which the inhibition is 41% (active).

As to `CN(C)c1ccc(/C=C(\C#N)c2ccccn2)cc1`, the inhibition was 73.6% (active).

Take `CCOC(=O)c1nnn(CC(=O)NC(=O)Nc2ccccc2)c1C(=O)OCC`: the inhibition is -7.4% (inactive).

As to `COc1cccc(CN2CCNC(=O)C2CC(=O)N(C)C2CCCCC2)c1` (configuration not stated), the inhibition was -1.2% (inactive).

Regarding `Cc1cc(-c2n[nH]c(=S)n2-c2ccc(C)c(C)c2)no1`, the inhibition is 84% (active).

For `OCC1(CCOc2ccccc2)CCN(CC2=Cc3cc(Cl)ccc3OC2)CC1`, the inhibition is -37.6% (inactive).

For `NNC(=O)c1cc(Cl)ccc1Cl`, the inhibition was -38.8% (inactive).

In the case of `COc1ccc(-c2cc(=O)oc3cc(OCC(C)=O)ccc23)cc1`, the inhibition is -12.9% (inactive).

As for `COc1ccc2c(c1)C(=O)CC(c1ccccc1F)O2` (configuration not stated), the inhibition was 5.9% (inactive).

As to `CCc1ccc(OCc2nnc(SCCN3CCOCC3)n2CC)cc1`, the inhibition is -13.7% (inactive).

Take `N#Cc1c(Cl)nc(SCc2ccccc2)nc1-c1ccccc1`: the inhibition is 32.4% (inactive).

In the case of `COCc1c(C(=O)OCC(=O)c2c(N)n(CC(C)C)c(=O)n(C)c2=O)oc2ccccc12`, the inhibition is 32% (inactive).

In the case of `CCCn1c(N)c(C(c2ccc(OC)cc2)N2CCN(c3ccccc3)CC2)c(=O)[nH]c1=O` (configuration not stated), the inhibition is 10% (inactive).

Turning to `COc1ccccc1CNC(=O)c1cc(C(=O)CC(C)C)c[nH]1`, the inhibition was -11% (inactive).

For `Cc1ccc(-c2nc(-c3ccccn3)no2)cc1`, the inhibition is 89.5% (active).

On to `COC(=O)CN1C(=S)N(c2ccc(Cl)cc2)C(=O)C1CC(=O)Nc1ccccc1` (configuration not stated), for which the inhibition is -29.4% (inactive).

Consider `CCn1ncc(NC(=O)Nc2cccc(C(F)(F)F)c2)c1C(N)=O`, for which the inhibition is -12.4% (inactive).

Regarding `Nc1cccc2c1C(=O)N(C(=O)/C=C/c1cccc(Br)c1)C2=O`, the inhibition was 3.9% (inactive).
